Assay results taken from PubChem BioAssay.
For part of these data: Measured potencies and affinities stand elsewhere. Activity calls are given as the source filed them. Unless noted, how the calls were made is not given here.

Key:
[1] = antimalarial activity against Dd2 strain (AID 2302;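 active means growth inhibition above 50% at the single 2 µM test dose, taken to imply half-maximal potency below 2 µM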;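 further: 0% = DMSO untreated growth and 100% = chloroquine plus artemisinin killed control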); conditions: P. falciparum Dd2 in RBCs, LDH growth readout, 72 h; at 2 µM; active compounds read high
[2] = HepG2 cytotoxicity, primary screen, cytotoxicity control for P. falciparum antimalarial project, cell-based, ATP luminescence (AID 2303;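 active means inhibition above 50%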;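 further: 0% = DMSO wells and 100% = digitonin-killed cells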); conditions: HepG2 viability, 24-48 h, at 10 µM, active compounds read high
[3] = target: L-lactate dehydrogenase (Plasmodium falciparum (isolate CDC / Honduras)) (UniProt Q27743); experiment: PfLDH activity inhibition – cell lysate, 3D7 strain, counter-screen for P. falciparum growth inhibition project (AID 2304);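 further: 0% = vehicle and 100% = reference inhibitor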; conditions: P. falciparum 3D7 crude extract, LDH APAD/NBT absorbance; at 2 µM; active compounds read high
[4] = inhibition of 3D7 malaria parasite growth – strain 3D7 (AID 2306);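 further: 0% = DMSO wells and 100% = chloroquine plus artemisinin control wells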; conditions: P. falciparum 3D7 erythrocytic growth, LDH absorbance, 72 h; at 2 µM; active compounds read high
[5] = target: Calcium-dependent protein kinase 1 (Plasmodium falciparum (isolate 3D7)) (UniProt P62344); experiment: PfCDPK1 kinase inhibitors, biochemical, TCAMS library (AID 1159585; cut-off not given, nearly all actives have IC50 up to about 0.98 µM;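 further: inhibitors leave more ATP so luminescence rises with inhibition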); conditions: recombinant PfCDPK1, Kinase-Glo ATP depletion luminescence
[6] = target: Plasmodium falciparum protein kinase 6 (PK6, PF3D7_1337100) (UniProt Q8IDW1); experiment: PfPK6 kinase inhibitors, biochemical, TCAMS library (AID 1159586); conditions: recombinant PfPK6, Kinase-Glo ATP depletion luminescence
[7] = target: Protein kinase 7 (PK7), Plasmodium falciparum 3D7 (PF3D7_0213400) (UniProt Q7YTF7); experiment: inhibition of Plasmodium PK7 catalytic activity – biochemical, TCAMS antimalarial set, Kinase-Glo luminescence (AID 1159587); conditions: recombinant PfPK7, Kinase-Glo ATP depletion luminescence
[8] = target: Calcium-dependent protein kinase 4 (Plasmodium falciparum (isolate 3D7)) (UniProt Q8IBS5); experiment: PfCDPK4 kinase inhibitors, biochemical, TCAMS library (AID 1159588; cut-off not given, nearly all actives have IC50 up to about 0.91 µM); conditions: recombinant PfCDPK4, Kinase-Glo ATP depletion luminescence
Sequence of Calcium-dependent protein kinase 4 (Plasmodium falciparum (isolate 3D7)) (Q8IBS5 whole entry, looked up): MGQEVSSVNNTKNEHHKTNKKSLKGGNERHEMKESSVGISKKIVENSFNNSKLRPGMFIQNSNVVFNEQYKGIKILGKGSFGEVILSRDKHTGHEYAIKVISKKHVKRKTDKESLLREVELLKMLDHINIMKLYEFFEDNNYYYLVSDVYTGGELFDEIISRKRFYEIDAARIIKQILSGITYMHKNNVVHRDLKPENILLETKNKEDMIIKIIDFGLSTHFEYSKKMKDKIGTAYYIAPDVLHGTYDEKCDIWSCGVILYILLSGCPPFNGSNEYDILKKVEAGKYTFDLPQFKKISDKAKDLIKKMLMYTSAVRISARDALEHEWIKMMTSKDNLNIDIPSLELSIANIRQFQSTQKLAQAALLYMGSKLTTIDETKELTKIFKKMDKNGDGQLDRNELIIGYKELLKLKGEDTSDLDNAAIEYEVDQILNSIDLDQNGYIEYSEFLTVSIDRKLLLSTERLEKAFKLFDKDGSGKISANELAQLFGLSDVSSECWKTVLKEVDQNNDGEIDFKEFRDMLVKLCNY

Sequence of Protein kinase 7 (PK7), Plasmodium falciparum 3D7 (PF3D7_0213400) (Q7YTF7 1-343): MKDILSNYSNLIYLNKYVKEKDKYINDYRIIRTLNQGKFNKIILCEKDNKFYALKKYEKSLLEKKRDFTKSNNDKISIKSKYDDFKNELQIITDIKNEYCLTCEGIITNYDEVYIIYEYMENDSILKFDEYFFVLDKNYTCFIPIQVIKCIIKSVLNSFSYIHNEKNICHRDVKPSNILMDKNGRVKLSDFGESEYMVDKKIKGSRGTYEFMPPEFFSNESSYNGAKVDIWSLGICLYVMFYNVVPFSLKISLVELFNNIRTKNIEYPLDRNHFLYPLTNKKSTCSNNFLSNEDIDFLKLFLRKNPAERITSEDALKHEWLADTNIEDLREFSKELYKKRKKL
Sequence of Calcium-dependent protein kinase 1 (Plasmodium falciparum (isolate 3D7)) (P62344 whole entry, looked up): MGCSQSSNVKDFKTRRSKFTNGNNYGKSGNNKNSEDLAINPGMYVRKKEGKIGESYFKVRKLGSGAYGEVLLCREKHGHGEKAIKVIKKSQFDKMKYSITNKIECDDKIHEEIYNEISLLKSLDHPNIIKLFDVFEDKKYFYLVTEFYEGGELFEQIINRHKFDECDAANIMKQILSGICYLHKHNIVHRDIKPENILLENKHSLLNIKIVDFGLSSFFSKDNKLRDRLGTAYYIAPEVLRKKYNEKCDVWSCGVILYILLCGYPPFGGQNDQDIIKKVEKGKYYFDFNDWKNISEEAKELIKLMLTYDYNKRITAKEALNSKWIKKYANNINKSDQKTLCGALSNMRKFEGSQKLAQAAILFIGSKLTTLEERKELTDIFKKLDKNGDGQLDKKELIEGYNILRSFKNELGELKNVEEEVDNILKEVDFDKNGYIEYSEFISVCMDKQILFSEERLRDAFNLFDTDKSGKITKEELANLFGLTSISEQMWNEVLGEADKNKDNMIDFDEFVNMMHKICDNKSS
Sequence of L-lactate dehydrogenase (Plasmodium falciparum (isolate CDC / Honduras)) (Q27743 whole entry, looked up): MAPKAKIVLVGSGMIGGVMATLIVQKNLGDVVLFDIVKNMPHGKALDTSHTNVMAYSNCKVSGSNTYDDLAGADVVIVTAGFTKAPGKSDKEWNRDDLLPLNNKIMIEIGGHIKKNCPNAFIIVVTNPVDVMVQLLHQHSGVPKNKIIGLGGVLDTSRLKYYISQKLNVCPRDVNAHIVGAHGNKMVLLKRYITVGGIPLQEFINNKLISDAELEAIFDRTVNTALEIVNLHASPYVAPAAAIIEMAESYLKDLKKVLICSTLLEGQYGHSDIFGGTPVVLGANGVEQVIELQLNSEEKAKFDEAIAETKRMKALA
Sequence of Plasmodium falciparum protein kinase 6 (PK6, PF3D7_1337100) (Q8IDW1 1-305): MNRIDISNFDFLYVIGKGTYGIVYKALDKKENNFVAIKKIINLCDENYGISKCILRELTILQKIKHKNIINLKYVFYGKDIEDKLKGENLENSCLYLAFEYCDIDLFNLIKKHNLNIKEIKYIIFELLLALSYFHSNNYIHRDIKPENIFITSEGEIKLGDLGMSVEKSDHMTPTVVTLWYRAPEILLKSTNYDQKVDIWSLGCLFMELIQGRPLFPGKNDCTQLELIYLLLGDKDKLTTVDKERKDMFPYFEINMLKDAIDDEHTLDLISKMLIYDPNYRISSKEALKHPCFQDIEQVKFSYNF

CN(C)CCCOc1c(C(C)(C)C)cc(-c2cc(C(C)(C)C)c(OCCCN(C)C)c(C(C)(C)C)c2)cc1C(C)(C)C
active: growth inhibition [1] 99% | growth inhibition [4] 100%
inactive: inhibition [2] 25% | inhibition [3] 0% | outcome [5] | outcome [6] | outcome [7] | outcome [8]

CC(=O)c1ccc(NC(=O)Nc2ccc3nccc(N4CCN(C)CC4)c3c2)cc1
active: growth inhibition [1] 93% | growth inhibition [4] 101%
inactive: inhibition [2] 2% | inhibition [3] -1% | outcome [5] | outcome [6] | outcome [7] | outcome [8]

N=c1ccn(CC(=NO)c2ccc(Cl)c(Cl)c2)cc1
active: growth inhibition [1] 81% | growth inhibition [4] 87%
inactive: inhibition [2] 23% | inhibition [3] -2% | outcome [5] | outcome [6] | outcome [7] | outcome [8]

C=CCn1c(SCC(=O)Nc2cc(Cl)ccc2Cl)nc2sc(C)cc2c1=O
inactive: inhibition [2] 8% | inhibition [3] 0% | outcome [5] | outcome [6] | outcome [7] | outcome [8]
active: growth inhibition [1] 96% | growth inhibition [4] 97%

O=C(Cc1ccc(NC(=O)c2ccc(O)c(-c3ccc(Cl)c(Cl)c3)c2)cc1)NCc1cccc(C(F)(F)F)c1
inactive: growth inhibition [1] 28% | inhibition [2] -7% | inhibition [3] 0% | outcome [5] | outcome [6] | outcome [7] | outcome [8]
active: growth inhibition [4] 95%

CC(C)(C)OC(=O)/C=C(\C(=O)OCc1ccc([N+](=O)[O-])cc1)c1csc(NC(c2ccccc2)(c2ccccc2)c2ccccc2)n1
active: growth inhibition [1] 97% | growth inhibition [4] 96%
inactive: inhibition [2] 2% | inhibition [3] 3% | outcome [5] | outcome [6] | outcome [7] | outcome [8]

COc1cc(Nc2nc(N)c3cc(OC)c(OC)cc3n2)cc(OC)c1
inactive: inhibition [2] 7% | inhibition [3] 4% | outcome [5] | outcome [6] | outcome [7] | outcome [8]
active: growth inhibition [1] 102% | growth inhibition [4] 101%

Cc1cccc2[nH]c(-c3cccc(-c4cccc(NC(=O)Nc5ccsc5)c4)c3)nc12
active: growth inhibition [4] 102%
inactive: growth inhibition [1] 41% | inhibition [2] 15% | inhibition [3] -3% | outcome [5] | outcome [6] | outcome [7] | outcome [8]

CC(=O)Nc1ccc(OCCN(Cc2ccccc2C(F)(F)F)c2ccc(C#N)c(C(F)(F)F)c2)c(Cl)c1
inactive: inhibition [2] -6% | inhibition [3] -3% | outcome [5] | outcome [6] | outcome [7] | outcome [8]
active: growth inhibition [1] 78% | growth inhibition [4] 98%

O=C(c1cc(-c2cccs2)[nH]n1)N1CCN(S(=O)(=O)c2ccc(Cl)cc2)CC1
inactive: inhibition [2] -1% | inhibition [3] 3% | outcome [5] | outcome [6] | outcome [7] | outcome [8]
active: growth inhibition [1] 95% | growth inhibition [4] 96%

CCOC(=O)c1ccc(-n2c(C)cc(C=C3SC(=Nc4ccccc4)N(C4CCCC4)C3=O)c2C)cc1
active: growth inhibition [1] 61% | growth inhibition [4] 98%
inactive: inhibition [2] 2% | inhibition [3] 0% | outcome [5] | outcome [6] | outcome [7] | outcome [8]

Cc1ccc2cc(C3NC(=O)c4ccccc4N3)c(Cl)nc2c1 (configuration not stated)
inactive: growth inhibition [1] 38% | inhibition [2] -6% | inhibition [3] 1% | outcome [5] | outcome [6] | outcome [7] | outcome [8]
active: growth inhibition [4] 91%

COc1ccc(CN=C(N)Nc2nc(-c3ccc(OCCCn4ccnc4)cc3)cs2)cc1
active: growth inhibition [1] 67% | growth inhibition [4] 100%
inactive: inhibition [2] 15% | inhibition [3] -5% | outcome [5] | outcome [6] | outcome [7] | outcome [8]

CC1(C)[C@H]2C=C(CN3CCC(NC(=O)Nc4ccc(Cl)c(Cl)c4)CC3)[C@@H]1CC2
active: growth inhibition [4] 101%
inactive: growth inhibition [1] 33% | inhibition [2] 28% | inhibition [3] 2% | outcome [5] | outcome [6] | outcome [7] | outcome [8]

O=C(NC1CCCCN(Cc2ccccc2O)C1)c1ccc(Cl)c(Cl)c1 (configuration not stated)
inactive: inhibition [2] -7% | inhibition [3] -1% | outcome [5] | outcome [6] | outcome [7] | outcome [8]
active: growth inhibition [1] 96% | growth inhibition [4] 96%

COc1ccc2nccc([C@@H](O)CN3CCC(NCCOc4ccccc4[N+](=O)[O-])CC3)c2c1
inactive: inhibition [2] 4% | inhibition [3] -2% | outcome [5] | outcome [6] | outcome [7] | outcome [8]
active: growth inhibition [1] 98% | growth inhibition [4] 100%

O=C(Nc1cccc(-c2nn3ncccc3c2-c2ccnc(Nc3ccc(N4CCOCC4)cc3)n2)c1)c1c(F)cccc1F
active: growth inhibition [1] 75% | inhibition [2] 75% | growth inhibition [4] 101%
inactive: inhibition [3] 7% | outcome [5] | outcome [6] | outcome [7] | outcome [8]

COc1ccc(CC(=O)Nc2ccc(Nc3nc(C)cc(N(C)C)n3)cc2)cc1
active: growth inhibition [4] 97%
inactive: growth inhibition [1] 31% | inhibition [2] 17% | inhibition [3] -3% | outcome [5] | outcome [6] | outcome [7] | outcome [8]

CCC(C)NS(=O)(=O)c1ccc2nc(Nc3ccc(C)cc3)n(C3CCCCC3C)c2c1 (configuration not stated)
inactive: inhibition [2] 1% | inhibition [3] 1% | outcome [5] | outcome [6] | outcome [7] | outcome [8]
active: growth inhibition [1] 99% | growth inhibition [4] 95%

FC(F)(F)c1ccc2nc(-c3ccc(-c4ccc(CN5CCN(c6cnccn6)CC5)cc4)s3)[nH]c2c1
inactive: inhibition [2] 23% | inhibition [3] -7% | outcome [5] | outcome [6] | outcome [7] | outcome [8]
active: growth inhibition [1] 99% | growth inhibition [4] 101%

COc1ccc(C2C(C(=O)Nc3ccc(C)c(F)c3)c3cc(OC)c(OC)cc3C(=O)N2C)cc1 (configuration not stated)
inactive: growth inhibition [1] 26% | inhibition [2] 6% | inhibition [3] -2% | outcome [5] | outcome [6] | outcome [7] | outcome [8]
active: growth inhibition [4] 81%

Cc1ccc2ccccc2c1CCCON1C(N)=NC(N)=NC1(C)C
active: growth inhibition [1] 97% | inhibition [2] 65% | growth inhibition [4] 95%
inactive: inhibition [3] 5% | outcome [5] | outcome [6] | outcome [7] | outcome [8]

c1ccc2cc3c(Nc4ccc(N5CCCCCC5)cc4)ccnc3cc2c1
inactive: inhibition [2] 10% | inhibition [3] 1% | outcome [5] | outcome [6] | outcome [7] | outcome [8]
active: growth inhibition [1] 76% | growth inhibition [4] 94%

OCCN1CCN(Cc2cccc(-c3ccc(-c4nc5ccc(C(F)(F)F)cc5[nH]4)s3)c2)CC1
active: growth inhibition [1] 98% | growth inhibition [4] 101%
inactive: inhibition [2] 42% | inhibition [3] -5% | outcome [5] | outcome [6] | outcome [7] | outcome [8]

CC1CCN(C(=O)C(Cc2c[nH]c3ccccc23)NS(=O)(=O)c2ccc(Cl)cc2)CC1 (configuration not stated)
active: growth inhibition [1] 99% | growth inhibition [4] 100%
inactive: inhibition [2] -22% | inhibition [3] -4% | outcome [5] | outcome [6] | outcome [7] | outcome [8]

Cc1ccc2c(=O)n(C)c(=O)n(C)c2n1
active: growth inhibition [4] 98%
inactive: growth inhibition [1] -3% | inhibition [2] 15% | inhibition [3] 4% | outcome [5] | outcome [6] | outcome [7] | outcome [8]

CCCCCCCCOc1c(OCC)cc(Cc2cnc(N)nc2N)cc1OCC
inactive: growth inhibition [1] -1% | inhibition [2] 25% | inhibition [3] 3% | outcome [5] | outcome [6] | outcome [7] | outcome [8]
active: growth inhibition [4] 80%

N#Cc1ccc(N2CCN(Cc3ccc(-c4ccc(-c5nc6ccc(C(F)(F)F)cc6[nH]5)cc4)cc3)CC2)nc1
inactive: inhibition [2] 19% | inhibition [3] 4% | outcome [5] | outcome [6] | outcome [7] | outcome [8]
active: growth inhibition [1] 90% | growth inhibition [4] 101%

CC(C)CNCc1cccc(-c2ccc(CN(CCCN3CCN(C)CC3)C(=O)CCC3CCCC3)cc2)c1
active: growth inhibition [1] 89% | inhibition [2] 82% | growth inhibition [4] 98%
inactive: inhibition [3] 0% | outcome [5] | outcome [6] | outcome [7] | outcome [8]

Cc1cc(Nc2c(C(N)=O)cnc3cc(-c4ccoc4)ccc23)ccc1N1CCN(C)CC1
active: growth inhibition [1] 100% | growth inhibition [4] 101%
inactive: inhibition [2] 7% | inhibition [3] 1% | outcome [5] | outcome [6] | outcome [7] | outcome [8]

OCC1CCCCN1Cc1cccc(-c2cccc(-c3nc4ccccc4[nH]3)c2)c1 (configuration not stated)
inactive: growth inhibition [1] 4% | inhibition [2] 24% | inhibition [3] 0% | outcome [5] | outcome [6] | outcome [7] | outcome [8]
active: growth inhibition [4] 95%

CCNc1cc(C(=O)N[C@@H](Cc2ccccc2)[C@H](O)CNCCc2cccc3ccccc23)cc(N2CCCC2=O)c1
active: growth inhibition [4] 86%
inactive: growth inhibition [1] 39% | inhibition [2] 12% | inhibition [3] 3% | outcome [5] | outcome [6] | outcome [7] | outcome [8]

COc1cc(C(F)(F)F)nc2c(CNCCCNc3cc(=O)c4ccccc4[nH]3)scc12
inactive: growth inhibition [1] 16% | inhibition [2] -7% | inhibition [3] -2% | outcome [5] | outcome [6] | outcome [7] | outcome [8]
active: growth inhibition [4] 92%

O=S(=O)(Nc1cc2c(cc1O)CCNCC2)c1ccc(-c2ccc(Cl)cc2)cc1
inactive: growth inhibition [1] 0% | inhibition [2] 10% | inhibition [3] 3% | outcome [5] | outcome [6] | outcome [7] | outcome [8]
active: growth inhibition [4] 99%

Cc1cc2nc(-c3ccc(/C=C/C(=O)NCc4ccc(Cl)c(Cl)c4)cc3)[nH]c2cc1C
inactive: inhibition [2] 32% | inhibition [3] -1% | outcome [5] | outcome [6] | outcome [7] | outcome [8]
active: growth inhibition [1] 83% | growth inhibition [4] 98%

COc1cc(NC(=O)CCCCCCCCN2CCN(C)CC2)c2ncccc2c1
active: growth inhibition [4] 82%
inactive: growth inhibition [1] 36% | inhibition [2] 8% | inhibition [3] -1% | outcome [5] | outcome [6] | outcome [7] | outcome [8]

CC(=O)Nc1ccc(CN(Cc2ccc(F)cc2)Cc2cccc(Oc3ccccc3)c2)cc1
inactive: inhibition [2] -8% | inhibition [3] 6% | outcome [5] | outcome [6] | outcome [7] | outcome [8]
active: growth inhibition [1] 82% | growth inhibition [4] 88%

Cc1[nH]c(C)c(-c2ccc(-c3cccc(Cl)c3)nc2)c(=O)c1Cl
inactive: inhibition [2] 15% | inhibition [3] 0% | outcome [5] | outcome [6] | outcome [7] | outcome [8]
active: growth inhibition [1] 97% | growth inhibition [4] 97%

CCCC(=O)Nc1ccc(OCCCN(Cc2ccccc2C(F)(F)F)c2ccc(C#N)c(C(F)(F)F)c2)cc1
inactive: inhibition [2] -5% | inhibition [3] 2% | outcome [5] | outcome [6] | outcome [7] | outcome [8]
active: growth inhibition [1] 79% | growth inhibition [4] 89%
